{"source": "PubChem BioAssay (NCATS)", "note": "Results filed as inconclusive are left out. Active and inactive are the calls of the source. Calls come from the whole dose curve; as a rule, active = well fitted cell-killing curve with a large enough effect; inconclusive = small, poorly fitted or top-dose-only effect, or effect the other way; inactive = no such curve, though single readings can be large or run the other way. Potency is the fitted concentration of half-maximal effect."}
{"assay": "Quantitative High-Throughput drug screen in 47 multiple myeloma cell lines against the NCATS MIPE library collection: KMS27_JCRB cell viability assay (AID 1918970); note: nearly all actives have a fitted effect of over 30% in size", "conditions": "KMS27 myeloma cells, CellTiter-Glo ATP viability, 48 h; viability (% of DMSO): at 45.8 µM (top of the series)", "excerpt": "PI: Beverly A. Mock Ph.D.\nLaboratory of Cancer Biology and Genetics,\nCenter for Cancer Research, National Cancer Institute,\nNational Institute of Health, Bethesda, Maryland\nDrug resistance and disease progression are common in multiple myeloma (MM) patients, underscoring the need for new therapeutic combinations. […] We hypothesized that effective combinations would reduce MYC expression and enhance p16 activity. […] These preclinical data identify potentially useful drug combinations for evaluation in drug-resistant MM and reveal potential mechanisms of combined drug sensitivity.\nDescribed herein is the primary MIPE qHTS used to cherrypick compounds. Validated compounds were then further tested for potential synergistic activiy.\n[1] Peat TJ, Gaikwad SM, Dubois W, Gyabaah-Kessie N, Zhang S, Gorjifard S, Phyo Z, Andres M, Hughitt VK, Simpson RM, Miller MA, Girvin AT, Taylor A, Williams D, D'Antonio N, Zhang Y, Rajagopalan A, Flietner E, Wilson K, Zhang X, Shinn P, Klumpp-Thomas C, McKnight C, Itkin Z, Chen L, Kazandijian D, Zhang J, Michalowski AM, Simmons JK, Keats J, Thomas CJ, Mock BA. Drug combinations identified by high-throughput screening promote cell cycle transition and upregulate Smad pathways in myeloma. […] Epub 2023 Jun 24. PMID: 37356470; PMCID: PMC10408729.\nSEQUENCE No. (e.g., 1, 2, 3, etc.); […] (e.g., Cells, Incubation, Reagent, etc.); VALUE and DESCRIPTION.\n1; Cells; 5 uL; white, solid bottom 1536-well Greiner assay plate.\n2; Compounds; 23 nL; Kalypsis pin tool (Wako USA) equipped with a 1536-well pin head to transfer to the assay plates.\n3; Incubation; 48 hours; 37C incubation.\n4; Reagent;5uL; CellTiter Glo (Promega).\n5; Detector; 425V; Luminescence; Viewlux PerkinElmer.\nNOTES (numbers refer to Sequence numbers above)\n1. The cell-based screening methods employed in this study were like those previously published. Briefly, the corresponding myeloma cell lines were screened in 1,536-well plates with 500 cells, 5-uL per well for inhibition of cell viability (assessed by measuring ATP levels with CellTiterGlo).\n2. NCATS MIPE 4.0 library of approved and investigational drugs were added using the Kalypsis pin tool. Wells treated with DMSO only for 100% viability and media only wells for 0% viability were used as controls.\n3. The assay plates were covered and incubated for 48 hours in a 37C, 5% CO2 incubator with controlled humidity.\n4. After 48 hours, CellTilter-GloTM luminescent substrate mix (Promega) reagent was added to the assay plate and plates we incubated for 5 min at room temperature.\n5. Signal was measured as median relative luminescence units on a ViewLux (PerkinElmer) multiplate reader.\n[1] Heske CM, Davis MI, Baumgart JT, Wilson K, Gormally MV, Chen L, Zhang X, Ceribelli M, Duveau DY, Guha R, Ferrer M, Arnaldez FI, Ji J, Tran HL, Zhang Y, Mendoza A, Helman LJ, Thomas CJ. Matrix Screen Identifies Synergistic Combination of PARP Inhibitors and Nicotinamide Phosphoribosyltransferase (NAMPT) Inhibitors in Ewing Sarcoma. Clin Cancer Res. 2017 Dec 1;23(23):7301-7311. doi: 10.1158/1078-0432.CCR-17-1121. Epub 2017 Sep 12. PMID: 28899971; PMCID: PMC6636827."}
{"smiles": "CN(C)S(=O)(=O)c1ccc2c(c1)C(=Cc1cc3c([nH]1)CCCC3)C(=O)N2", "Potency": "3.32 µM (active)"}
{"smiles": "Cc1ccccc1-n1c(Cn2nc(-c3cccc(O)c3)c3c(N)ncnc32)nc2cccc(C)c2c1=O", "Potency": "0.469 µM (active)"}
{"smiles": "Cn1cc(-c2ccc3nnc(Sc4ccc5ncccc5c4)n3n2)cn1", "viability (% of DMSO)": "147% (inactive)"}
{"smiles": "C[C@H](c1ccc(F)cc1CCCC(=O)O)N(c1cc(F)ccc1F)S(=O)(=O)c1ccc(Cl)cc1", "viability (% of DMSO)": "103% (inactive)"}
{"smiles": "CN(C)CCN(C)C(=O)c1ccc(NC(=O)Nc2ccc(-c3nc(N4CCOCC4)c4ccn(CC(F)(F)F)c4n3)cc2)cc1", "Potency": "0.001 µM (active)"}
{"smiles": "CC(C)CNc1ccnc(NCc2csc(-c3ccccc3)n2)n1", "Potency": "13.2 µM (active)"}
{"smiles": "CNC1[C@H](O)C(O[C@@H]2C(O)C(O[C@H]3O[C@H]([C@@H](C)NC)CC[C@H]3N)[C@@H](N)C[C@H]2N)OC[C@]1(C)O", "note": "(stereo not given in full)", "viability (% of DMSO)": "107% (inactive)"}
{"smiles": "CN1C(=O)C(Cc2c[nH]c3ccccc23)NC1=S", "note": "(stereo not given)", "viability (% of DMSO)": "91% (inactive)"}
{"smiles": "O=C(c1ccc(C(=O)N2CCC(N3CCCC3)CC2)c(Nc2ccccc2)c1)N1CCC(N2CCCC2)CC1", "viability (% of DMSO)": "128% (inactive)"}
{"smiles": "C[C@@H](N)c1ccc(C(=O)Nc2ccnc3[nH]ccc23)cc1", "Potency": "18.7 µM (active)"}
{"smiles": "CC[C@H](C=C[C@@H](C)[C@H]1CC[C@H]2[C@@H]3CC=C4C[C@@H](O)CC[C@]4(C)[C@@H]3CC[C@]12C)C(C)C", "viability (% of DMSO)": "104% [at 23.2 µM] (inactive)"}
{"smiles": "CNC(=O)[C@H](CC1=CN=C2C=CCC=C12)NC(=O)[C@@H](CC(=O)NO)CC(C)C", "Potency": "0.0935 µM (active)"}
{"smiles": "CN1CCN2c3ncccc3Cc3ccccc3C2C1", "note": "(stereo not given)", "Potency": "1.05 µM (active)"}
{"smiles": "CC(C)[C@H](O)C(=O)N[C@@H](C)C(=O)N[C@@H]1C(=O)N(C)CCc2ccccc21", "viability (% of DMSO)": "141% (inactive)"}
{"smiles": "NC(=O)c1noc([C@H](CCCC2CCCCC2)CC(=O)NO)n1", "Potency": "7.43 µM (active)"}
{"smiles": "CCN1C[C@H](C)n2c(c(O)c3c(=O)n(Cc4ccc(F)c(Cl)c4)nc(C(=O)NC)c32)C1=O", "viability (% of DMSO)": "118% (inactive)"}
{"smiles": "Cc1ccc(C(=O)N(CCCN)[C@@H](c2oc3cc(Cl)ccc3c(=O)c2Cc2ccccc2)C(C)C)cc1", "viability (% of DMSO)": "4.28% (inactive)"}
{"smiles": "Cc1ccc2c(c1)c1c(n2CCc2ccc(C)nc2)CCN(C)C1", "viability (% of DMSO)": "90% (inactive)"}
{"smiles": "COc1cccc(OC)c1-c1cc(C(=O)NC2(C(=O)O)C3CC4CC(C3)CC2C4)nn1-c1ccnc2cc(Cl)ccc12", "note": "(stereo not given)", "viability (% of DMSO)": "105% (inactive)"}
{"smiles": "CC(C)C[C@H](NC(=O)c1cc2ccccc2s1)C(=O)N1CCN(C(=O)[C@H](CO)NS(=O)(=O)c2ccc(Cl)cc2Cl)CC1", "viability (% of DMSO)": "120% (inactive)"}
{"smiles": "CNC(=O)[C@H](Cc1ccccc1)NC(=O)[C@H](CC(C)C)[C@H](CSc1cccs1)C(=O)NO", "viability (% of DMSO)": "97.1% (inactive)"}
{"smiles": "Nc1ncnc2c1ncn2[C@@H]1O[C@H](CO)[C@@H](O)[C@@H]1O", "Potency": "0.418 µM (active)"}
{"smiles": "O=S(=O)(NCCNCC=Cc1ccc(Br)cc1)c1cccc2cnccc12", "Potency": "13.2 µM (active)"}
{"smiles": "COc1cc2c(cc1OC)[C@@H]1Cc3ccc(OC)c(OC)c3CN1CC2", "viability (% of DMSO)": "107% (inactive)"}
{"smiles": "COC1CCC(C(=O)c2ccc3nc4c(cc3c2)CCCO4)CC1", "note": "(stereo not given)", "Potency": "18.7 µM (active)"}
{"smiles": "CC1CNc2c(cccc2S(=O)(=O)N[C@@H](CCCN=C(N)N)C(=O)N2CC[C@@H](C)C[C@@H]2C(=O)O)C1", "note": "(stereo not given in full)", "Potency": "14.8 µM (active)"}
{"smiles": "CCN1CCN(c2ccc(Nc3cc(N(C)C(=O)Nc4c(Cl)c(OC)cc(OC)c4Cl)ncn3)cc2)CC1", "viability (% of DMSO)": "170% (inactive)"}
{"smiles": "CCC=CC[C@H]1C(=O)CC[C@@H]1CC(=O)OC", "viability (% of DMSO)": "150% (inactive)"}
{"smiles": "CC(C)Oc1cc(Nc2nc(N[C@@H](C)c3ccc(F)cn3)ncc2Cl)[nH]n1", "Potency": "20.9 µM (active)"}
{"smiles": "CC1(C)C(N(O)C(=O)Nc2ccc(Cl)cc2)N(c2ccc(Cl)cc2)C(=O)N1CC(=O)NN=CC=Cc1ccc([N+](=O)[O-])o1", "note": "(stereo not given)", "viability (% of DMSO)": "97.3% (inactive)"}
{"smiles": "C=C1c2cccc(O)c2C(O)=C2C(=O)[C@@]3(O)C(O)=C(C(N)=O)C(=O)[C@@H](N(C)C)[C@@H]3[C@@H](O)[C@H]12", "viability (% of DMSO)": "120% (inactive)"}
{"smiles": "CCCCCCCCCCCCCC(=O)N[C@H](CO)[C@H](O)c1ccc([N+](=O)[O-])cc1", "Potency": "14.8 µM (active)"}
{"smiles": "O=C(CO)N1CCC(c2[nH]nc(-c3ccc(Cl)cc3)c2-c2ccncn2)CC1", "viability (% of DMSO)": "115% (inactive)"}
{"smiles": "C[C@@H]1[C@H](C)CC[C@]2(C(=O)O)CC[C@]3(C)C(=CC[C@@H]4[C@@]5(C)CC[C@H](O)C(C)(C)[C@H]5CC[C@]43C)[C@@H]12", "viability (% of DMSO)": "136% [at 92.2 µM] (inactive)"}
{"smiles": "Cn1cnc(-c2cc3nccc(Oc4ccc(NC(=S)NC(=O)Cc5ccccc5)cc4F)c3s2)c1", "Potency": "23.5 µM (active)"}
{"smiles": "COc1ccc2cc1Oc1ccc(cc1)C[C@H]1c3cc(c(OC)cc3CCN1C)Oc1c(OC)c(OC)cc3c1[C@H](C2)N(C)CC3", "Potency": "3.72 µM (active)"}
{"smiles": "CCCCn1c(=O)n(Cc2ccccc2F)c(=O)c2[nH]c(Cc3ccc(NC(C)=O)cc3)nc21", "viability (% of DMSO)": "112% (inactive)"}
{"smiles": "O=c1cc(-c2ccc(O)c(O)c2)oc2cc(O)cc(O)c12", "Potency": "6.62 µM (active)"}
{"smiles": "CNc1nc(-c2ccc3c(N)n[nH]c3c2)cc(N2C[C@@H](C(=O)NC3CCCCC3)CC[C@@H]2C)n1", "Potency": "10.5 µM (active)"}
{"smiles": "CC(NCCc1ccc(O)cc1)C(O)c1ccc(O)cc1", "note": "(stereo not given)", "viability (% of DMSO)": "97.9% (inactive)"}
